Inconclusive results are not listed. Calls of active or inactive are those of the source. Unless noted, the call rests on the fitted dose curve; in most records, active means well fitted curve in the direction sought with a large enough effect in the repeat runs; inconclusive means weak or mixed curves; inactive means no such curve, though single readings can be large; an effect the other way counts as inactive or inconclusive.
What was measured:
[1] = qHTS assay to identify small molecule antagonists of the glucocorticoid receptor (GR) signaling pathway - cell viability counter screen (AID 720693); further: nearly all actives have a fitted effect of over 55% in size
[2] = qHTS assay for identifying genotoxic compounds that show differential cytotoxicity against isogenic chicken DT40 cell lines with known DNA damage response pathways - Rev3 mutant cell line (AID 743014); further: nearly all actives have a fitted effect of over 55% in size; further: potency means the concentration at half of the fitted maximal effect
[3] = qHTS assay to identify small molecule antagonists of the androgen receptor (AR) signaling pathway - cell viability counter screen (AID 743033; further: nearly all actives have a fitted effect of over 45% in size)
[4] = qHTS assay to identify small molecule antagonists of the androgen receptor (AR) signaling pathway using the MDA cell line - cell viability counter screen (AID 743041; further: nearly all actives have a fitted effect of over 45% in size)
Procedure, shortened: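 R1881-driven MDA-kb2 AR-luc cells, 3,000/well, were dosed with library compounds for 16 h; cell health came from CellTiter-Fluor fluorescence in the reporter wells.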

[5] = qHTS assay to identify small molecule antagonists of the thyroid receptor (TR) signaling pathway - cell viability counter screen (AID 743064); further: nearly all actives have a fitted effect of over 50% in size
Procedure, shortened: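 Counter screen for cytotoxicity: compound plus T3 (1 nM final) on GH3.TRE-Luc cells, 23.5 h at 37 °C, then fluorescence viability readout with CellTiter-Fluor.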

[6] = qHTS assay to identify small molecule antagonists of the thyroid receptor (TR) signaling pathway (AID 743065); further: nearly all actives have a fitted effect of over 55% in size
Procedure, shortened: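 Antagonism measured as loss of luciferase signal in GH3 cells stably carrying a TRE-luciferase reporter, co-treated with compound and T3 (1 nM final) for 23.5 h at 37 C. Viability was read in the same well by CellTiter-Fluor.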

[7] = test system: thyroid hormone receptor (rat, GH3 cells); assay: qHTS assay to identify small molecule agonists of the thyroid receptor (TR) signaling pathway (AID 743066; calls by dose curve)
[8] = target: Estrogen receptor (Homo sapiens) (UniProt P03372); assay: qHTS assay to identify small molecule antagonists of the estrogen receptor alpha (ER-alpha) signaling pathway (AID 743069; active means well fitted curve in the direction sought with a large enough effect in the signal ratio in the repeat runs, not every such curve was filed as active; the % refers to the signal ratio)
Sequence of Estrogen receptor (Homo sapiens) (P03372 whole entry, looked up): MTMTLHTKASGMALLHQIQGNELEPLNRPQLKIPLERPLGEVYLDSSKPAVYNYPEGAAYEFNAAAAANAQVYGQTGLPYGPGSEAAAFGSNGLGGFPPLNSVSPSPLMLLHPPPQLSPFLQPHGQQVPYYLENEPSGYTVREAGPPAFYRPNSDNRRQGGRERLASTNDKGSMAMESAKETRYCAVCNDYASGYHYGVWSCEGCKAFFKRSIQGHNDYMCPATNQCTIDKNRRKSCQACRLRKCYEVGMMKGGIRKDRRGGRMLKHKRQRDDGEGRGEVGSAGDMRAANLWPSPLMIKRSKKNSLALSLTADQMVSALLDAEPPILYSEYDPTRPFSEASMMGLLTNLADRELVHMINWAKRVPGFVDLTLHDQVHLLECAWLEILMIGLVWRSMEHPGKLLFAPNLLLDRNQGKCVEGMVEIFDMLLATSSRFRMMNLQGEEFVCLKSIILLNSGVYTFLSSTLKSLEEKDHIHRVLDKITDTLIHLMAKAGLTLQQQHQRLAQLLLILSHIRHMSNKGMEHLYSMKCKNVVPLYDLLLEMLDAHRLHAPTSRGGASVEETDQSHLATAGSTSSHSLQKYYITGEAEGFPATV
Procedure, shortened: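 Compound effects are measured against 17beta-estradiol stimulation in HEK293 cells with a UAS-controlled beta-lactamase reporter for ER-alpha. Exposure lasts 18 hr at 37C; LiveBLAzer B/G FRET substrate follows for 2 hr at room temperature.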

[9] = qHTS assay to identify small molecule antagonists of the estrogen receptor alpha (ER-alpha) signaling pathway - cell viability counter screen (AID 743074; calls by dose curve;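 further: HEK293 cells carrying ER-alpha-UAS-bla reporter stimulated with 17beta-estradiol; nearly all actives have a fitted effect of over 45% in size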)
[10] = target: Estrogen receptor (Homo sapiens) (UniProt P03372); assay: qHTS assay to identify small molecule agonists of the estrogen receptor alpha (ER-alpha) signaling pathway (AID 743075; calls by dose curve)
[11] = qHTS assay to identify small molecule antagonists of the estrogen receptor alpha (ER-alpha) signaling pathway using the BG1 cell line (AID 743080; calls by dose curve;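 further: BG1 cells stimulated with 17beta-estradiol alongside compound; nearly all actives have a fitted effect of over 25% in size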)
Procedure, shortened: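 BG1-Luc-4E2 cells (endogenous full-length ER-alpha, 4xERE luciferase) hormone-starved 5 days in charcoal-stripped FBS, plated 4,000/well for 24 h, then compound plus 17beta-estradiol for 21.5 h at 37 C; ONE-Glo luminescence read.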

[12] = qHTS assay to identify small molecule antagonists of the estrogen receptor alpha (ER-alpha) signaling pathway using the BG1 cell line - cell viability counter screen (AID 743081);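 further: compound given together with 17beta-estradiol as the ER stimulus; nearly all actives have a fitted effect of over 45% in size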
Aromatase (Homo sapiens) = Aromatase (Homo sapiens) (UniProt P11511); assay: qHTS assay to identify aromatase inhibitors (AID 743083); further: nearly all actives have a fitted effect of over 55% in size
Sequence of Aromatase (Homo sapiens) (P11511 whole entry, looked up): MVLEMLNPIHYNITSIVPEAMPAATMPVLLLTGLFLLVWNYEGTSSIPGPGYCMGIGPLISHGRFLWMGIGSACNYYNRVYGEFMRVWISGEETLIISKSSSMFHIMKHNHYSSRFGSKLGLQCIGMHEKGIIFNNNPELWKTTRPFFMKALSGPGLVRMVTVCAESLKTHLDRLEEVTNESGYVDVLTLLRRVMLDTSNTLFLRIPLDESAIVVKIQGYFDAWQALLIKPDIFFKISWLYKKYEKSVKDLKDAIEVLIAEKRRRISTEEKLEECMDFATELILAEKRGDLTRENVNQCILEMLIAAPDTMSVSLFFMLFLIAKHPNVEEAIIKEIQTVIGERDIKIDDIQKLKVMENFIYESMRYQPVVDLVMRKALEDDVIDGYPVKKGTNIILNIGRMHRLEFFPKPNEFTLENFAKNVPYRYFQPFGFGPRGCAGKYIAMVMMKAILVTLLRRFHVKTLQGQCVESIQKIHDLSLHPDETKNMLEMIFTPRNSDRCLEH

[13] = qHTS assay for identifying genotoxic compounds that show differential cytotoxicity against isogenic chicken DT40 cell lines with known DNA damage response pathways - wild type cell line (AID 743012); further: nearly all actives have a fitted effect of over 60% in size
Procedure, shortened: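 Wild type DT40, 300 cells/well, ~0.5 h settle at 37 C/5% CO2; compounds in DMSO added by pintool; 40 h at 37 C/5% CO2; CellTiter-Glo, 30 min RT; luminescence.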

[14] = qHTS assay for identifying genotoxic compounds that show differential cytotoxicity against isogenic chicken DT40 cell lines with known DNA damage response pathways - Rad54/Ku70 mutant cell line (AID 743015); further: nearly all actives have a fitted effect of over 60% in size; further: potency means the concentration at half of the fitted maximal effect
[15] = target: Estrogen receptor (Homo sapiens) (UniProt P03372); assay: qHTS assay to identify small molecule agonists of the estrogen receptor alpha (ER-alpha) signaling pathway using the BG1 cell line (AID 743079); conditions: BG1Luc4E2 cells, ERE-luciferase agonist, 22 h; for activation: at 70.3 µM (top of the series); further: potency means the concentration at half of the fitted maximal effect; on all read-outs here: nearly all actives have a fitted effect of over 20% in size
[16] = target: Androgen receptor (Homo sapiens) (UniProt P10275); assay: qHTS assay to identify small molecule antagonists of the androgen receptor (AR) signaling pathway (AID 743035; active means well fitted inhibition curve with a large enough effect in the signal ratio in the repeat runs, not every such curve was filed as active; the % refers to the signal ratio)
Sequence of Androgen receptor (Homo sapiens) (P10275 whole entry, looked up): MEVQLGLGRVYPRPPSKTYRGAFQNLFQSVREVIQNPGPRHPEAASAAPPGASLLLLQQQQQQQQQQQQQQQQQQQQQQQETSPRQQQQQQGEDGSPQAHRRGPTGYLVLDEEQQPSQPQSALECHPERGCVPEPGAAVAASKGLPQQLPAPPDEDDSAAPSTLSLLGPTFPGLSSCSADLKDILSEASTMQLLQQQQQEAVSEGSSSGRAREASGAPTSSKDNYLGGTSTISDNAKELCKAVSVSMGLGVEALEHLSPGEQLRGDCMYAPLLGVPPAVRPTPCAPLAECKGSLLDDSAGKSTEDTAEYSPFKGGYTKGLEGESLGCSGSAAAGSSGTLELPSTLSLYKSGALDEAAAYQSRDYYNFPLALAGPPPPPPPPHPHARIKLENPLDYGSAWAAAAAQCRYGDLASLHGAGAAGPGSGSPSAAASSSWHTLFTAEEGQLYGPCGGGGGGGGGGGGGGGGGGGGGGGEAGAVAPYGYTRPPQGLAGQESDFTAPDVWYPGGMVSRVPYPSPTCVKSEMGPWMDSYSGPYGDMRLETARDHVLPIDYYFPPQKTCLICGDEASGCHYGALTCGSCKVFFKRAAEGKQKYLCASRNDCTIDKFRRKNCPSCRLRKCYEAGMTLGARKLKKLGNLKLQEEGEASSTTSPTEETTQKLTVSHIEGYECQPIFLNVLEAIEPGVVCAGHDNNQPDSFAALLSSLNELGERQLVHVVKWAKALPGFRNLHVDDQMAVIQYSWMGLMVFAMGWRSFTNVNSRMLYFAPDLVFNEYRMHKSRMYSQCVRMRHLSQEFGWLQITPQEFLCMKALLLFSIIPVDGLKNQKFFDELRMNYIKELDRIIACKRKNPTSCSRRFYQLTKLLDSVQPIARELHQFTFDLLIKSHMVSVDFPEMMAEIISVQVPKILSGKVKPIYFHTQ
Procedure, shortened: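 Fluorescence from a beta-lactamase FRET substrate (LiveBLAzer B/G, 2 h, room temperature) measured inhibition of R1881-stimulated signaling in GeneBLAzer AR-UAS-bla HEK293 cells exposed to compound for 16 h at 37C.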

[17] = target: Androgen receptor (Homo sapiens) (UniProt P10275); assay: qHTS assay to identify small molecule agonists of the androgen receptor (AR) signaling pathway (AID 743036; active means well fitted activation curve with a large enough effect in the signal ratio in the repeat runs, with a control signal flat, not every such curve was filed as active; the % refers to the signal ratio)
Procedure, shortened: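 In this Tox21 qHTS, 2,000 HEK293 AR-bla cells per well were incubated with compounds for 16 h at 37C and 5% CO2. Fluorescence intensity was recorded 2 h after adding LiveBLAzer B/G FRET substrate at room temperature.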

[18] = target: Androgen receptor (Homo sapiens) (UniProt P10275); assay: qHTS assay to identify small molecule agonists of the androgen receptor (AR) signaling pathway using the MDA cell line (AID 743040; further: nearly all actives have a fitted effect of over 20% in size)
Procedure, shortened: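 After a 5 h incubation at 37C and 0% CO2, MDA-kb2 reporter cells were dosed with compounds in DMSO and kept 16 h under the same conditions. Luciferase activity was then read as luminescence with ONE-Glo.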

[19] = target: Androgen receptor (Homo sapiens) (UniProt P10275); assay: qHTS assay to identify small molecule antagonists of the androgen receptor (AR) signaling pathway using the MDA cell line (AID 743042; further: nearly all actives have a fitted effect of over 55% in size)
Procedure, shortened: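 Antagonist mode: compounds plus R1881 agonist added to MDA-kb2 AR-luc cells, incubated 16 h at 37C. Luciferase reporter luminescence quantified, with multiplexed CellTiter-Fluor readout for cell viability.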
On the % scale 0 is the no-effect control and ±100 the full control effect.

CC1(C)CON(Cc2ccccc2Cl)C1=O
active: Potency [2] 68.6 µM
inactive: Potency [1] | Potency [3] | Potency [4] | Potency [5] | Potency [6] | Potency [7] | Potency [8] | outcome [9] | Potency [10] | Potency [11] | Potency [12] | Potency (Aromatase (Homo sapiens))

COc1cc(OC)nc(NC(=O)NS(=O)(=O)c2ncccc2C(=O)N(C)C)n1
inactive: Potency [13] | Potency [2] | Potency [14] | Potency [3] | Potency [4] | Potency [5] | Potency [6] | Potency [7] | Potency [8] | outcome [9] | Potency [10] | activation [15] 9.83% | Potency [11] | Potency [12] | Potency (Aromatase (Homo sapiens))

CCN(Cc1ccc(Cl)nc1)/C(=C/[N+](=O)[O-])NC
inactive: Potency [13] | Potency [2] | Potency [14] | Potency [3] | Potency [4] | Potency [5] | Potency [6] | Potency [7] | Potency [8] | outcome [9] | Potency [10] | activation [15] 1.15% | Potency [11] | Potency [12] | Potency (Aromatase (Homo sapiens))

Clc1cccc(N2CCNCC2)c1
inactive: Potency [1] | Potency [4] | Potency [5] | Potency [7] | Potency [8] | outcome [9] | Potency [10] | activation [15] 10.2% | Potency [11] | Potency [12] | Potency (Aromatase (Homo sapiens))

CCCSP(=S)(OCC)Oc1ccc(Cl)cc1Cl (configuration not stated)
inactive: Potency [1] | Potency [3] | Potency [4] | Potency [5] | Potency [7] | Potency [8] | outcome [9] | Potency [11] | Potency [12] | Potency (Aromatase (Homo sapiens))
active: Potency [14] 61.1 µM | Potency [15] 38.6 µM

CC(C)CC(N(C)C)C1(c2ccc(Cl)cc2)CCC1 (configuration not stated)
inactive: Potency [1] | Potency [2] | Potency [3] | Potency [4] | Potency [7] | outcome [9] | Potency [12] | Potency (Aromatase (Homo sapiens))

O=NN1CCCCC1
inactive: Potency [13] | Potency [2] | Potency [14] | Potency [3] | Potency [16] | outcome [17] | Potency [18] | Potency [4] | outcome [19] | Potency [5] | Potency [6] | Potency [7] | outcome [9] | Potency [12] | Potency (Aromatase (Homo sapiens))

CCC(C)(C)c1cc(-n2nc3ccccc3n2)c(O)c(C(C)(C)CC)c1
inactive: Potency [13] | Potency [2] | Potency [14] | Potency [3] | Potency [16] | outcome [17] | Potency [18] | Potency [4] | outcome [19] | Potency [5] | Potency [6] | Potency [7] | outcome [9] | Potency [12] | Potency (Aromatase (Homo sapiens))

COP(=S)(OC)Oc1c(Cl)cc(C)cc1Cl
inactive: Potency [1] | Potency [3] | Potency [4] | Potency [5] | Potency [6] | Potency [7] | Potency [8] | outcome [9] | Potency [10] | Potency [11] | Potency [12] | Potency (Aromatase (Homo sapiens))
active: Potency [15] 30.6 µM

From PubChem BioAssay (Tox21)
